# Reference: PubChem BioAssay (NCATS)
# Records with an inconclusive call do not appear. Where a call stands in place of a potency, no number is given. Active and inactive are the calls of the source. Calls follow the shape of the full dose curve.
# Legend:
# [1] = Primary qHTS for Huh7 cytotoxicity: counterscreen for inhibitors of MERS-S pseudotyped particle cell entry (AID 1479147)
# [2] = Primary qHTS for inhibitors of MERS-S pseudo-typed particle cell entry (AID 1479149); also: nearly all actives have a fitted effect of over 60% in size; also: potency is read from the fitted curve at half-maximal effect
# [3] = Primary qHTS for Vero E6 cytotoxicity: counterscreen for inhibitors of SARS-S pseudo-typed particle cell entry (AID 1479150)
Structure (SMILES),Potency [1],Potency [2],Potency [3]
C=CCN1CCc2nc(N)sc2CC1,inactive,inactive,inactive
O=C(O)CN(CCN(CC(=O)O)CC(=O)O)CCN(CC(=O)O)CC(=O)O,inactive,inactive,inactive
CC(C)(C)NC[C@H](O)COc1cccc2c1CCCC2=O,inactive,inactive,inactive
Oc1ccccc1,inactive,inactive,inactive
Nc1nc(N)nc(-c2cc(Cl)ccc2Cl)n1,inactive,inactive,inactive
CC(C)Cc1ccc(CC(=O)O)cc1,inactive,inactive,inactive
CO/N=C(/C(=O)N[C@@H]1C(=O)N2C(C(=O)[O-])=C(C[n+]3ccn4ncccc43)CS[C@H]12)c1nsc(N)n1,inactive,inactive,inactive
C/C=C1\[C@H]2C=C(C)C[C@]1(N)c1ccc(=O)[nH]c1C2,inactive,inactive,inactive
COC(=O)c1ccc(O)cc1,inactive,inactive,inactive
COc1ccc(C(=O)c2ccccc2O)c(O)c1,inactive,inactive,inactive
CCCCC(CC)CNC(=O)CC(C)OC(=O)CCC(=O)O (centres undefined),inactive,inactive,inactive
COC(=O)C1=C(C)NC(C)=C(C(=O)OCC(C)=O)C1c1ccccc1[N+](=O)[O-] (centres undefined),inactive,inactive,inactive
CCOC(=O)C1=C[C@@H](OC(CC)CC)[C@H](NC(C)=O)[C@@H](N)C1,inactive,inactive,inactive
CCCCC[C@H](O)/C=C/[C@@H]1[C@H]2C/C(=C/CCCC(=O)O)O[C@H]2C[C@H]1O,inactive,inactive,inactive
Cc1c(N(C)CS(=O)(=O)O)c(=O)n(-c2ccccc2)n1C,inactive,inactive,inactive
COc1ccc2c(c1)c(CC(=O)OC/C=C(\C)CC/C=C(\C)CCC=C(C)C)c(C)n2C(=O)c1ccc(Cl)cc1,inactive,inactive,inactive
CC12CCC(CC1)C(C)(C)O2,inactive,inactive,inactive
N#CSCC(=O)O,inactive,inactive,inactive
C[C@H]1O[C@@H](n2cc(F)c(=O)[nH]c2=O)[C@H](O)[C@@H]1O,inactive,inactive,inactive
NCCCC[C@H](N[C@@H](CCc1ccccc1)C(=O)O)C(=O)N1CCC[C@H]1C(=O)O,inactive,inactive,inactive
Cc1c(C)c2c(c(C)c1O)CCC(C)(COc1ccc(CC3SC(=O)NC3=O)cc1)O2 (centres undefined),inactive,25.1 µM (active),inactive
CN(C)C(=O)Oc1ccc[n+](C)c1,inactive,inactive,inactive

Structure (SMILES),Potency [1],Potency [2],Potency [3]
COC(=O)CCCCC(CCSS/C(CCO)=C(\C)N(C=O)Cc1cnc(C)nc1N)SC(C)=O (centres undefined),inactive,inactive,inactive
OCc1ccc(Cl)cc1Cl,inactive,inactive,inactive
Cc1ccnc(NS(=O)(=O)c2ccc(N)cc2)n1,inactive,inactive,inactive
CC[C@H](C)C(=O)O[C@H]1C[C@H](O)C=C2C=C[C@H](C)[C@H](CC[C@@H](O)C[C@@H](O)CC(=O)O)[C@H]21,inactive,inactive,inactive
CC(C)[C@H](N)C(=O)OCCOCn1cnc2c(=O)[nH]c(N)nc21,inactive,inactive,inactive
Clc1cccc(Cl)c1NC1=NCCN1,inactive,inactive,inactive
CO/N=C(/C(=O)N[C@@H]1C(=O)N2C(C(=O)OCOC(=O)C(C)(C)C)=C(C)CS[C@H]12)c1csc(N)n1,inactive,inactive,inactive
C[N+](C)(C)CCCCCC[N+](C)(C)C,inactive,inactive,inactive
O=C(OCC1(COC(=O)c2cccnc2)CCCC(COC(=O)c2cccnc2)(COC(=O)c2cccnc2)C1O)c1cccnc1,inactive,inactive,inactive
COc1ccc(C(=O)NCc2ccc(OCCN(C)C)cc2)cc1OC,inactive,inactive,inactive
Cc1ccc(C(=O)C(C)CN2CCCCC2)cc1 (centres undefined),inactive,inactive,inactive
CC(=O)OC(C)OC(=O)C(C)c1ccc(-c2ccccc2)c(F)c1 (centres undefined),inactive,inactive,inactive
CCOc1ccc(NS(=O)(=O)c2ccc(N)cc2)nn1,inactive,inactive,inactive
Cc1cc2nc3c(=O)[nH]c(=O)nc-3n(C[C@H](O)[C@H](O)[C@H](O)CO)c2cc1C,inactive,inactive,inactive
O=C(C1CCCCC1)N1CC(=O)N2CCCc3ccccc3C2C1 (centres undefined),inactive,inactive,inactive
COc1c(N2C[C@@H]3CCCN[C@@H]3C2)c(F)cc2c(=O)c(C(=O)O)cn(C3CC3)c12,inactive,inactive,inactive
C[C@@H]1CN(c2c(F)c(F)c3c(=O)c(C(=O)O)cn(C4CC4)c3c2F)C[C@H](C)N1,inactive,inactive,inactive
O=C(OOC(=O)c1ccccc1)c1ccccc1,inactive,inactive,inactive
Cc1cc(O)cc2c1O[C@](C)(CCC[C@H](C)CCC[C@H](C)CCCC(C)C)CC2,inactive,inactive,inactive
O=C(/C=C/c1ccccc1)OCc1ccccc1,inactive,inactive,inactive
CC(=O)Oc1cc(C(C)C)c(OCCN(C)C)cc1C,inactive,inactive,inactive
